Test results as given in PubChem BioAssay (EPA / NIEHS).
Calls of active or inactive are those of the source. The calls were made as follows: active = hit-call score of the fitted dose curve at least 0.9, where 1 is the maximum; inactive = score below 0.9.

Experiments:
Details in all cases: mRNA level, 48 h; actives raise or lower the signal
[1] = read-out: Interleukin 6 (IL6), IL6 (gene 3569); experiment: LTEA_HepaRG_IL6: Life Technologies and Expression Analysis (LTEA) Assay for Interleukin 6 (IL6) using HepaRG (AID 2283509)
In short: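 Differentiated human HepaRG cells, plated 48 h then switched to serum-free induction medium, were exposed in duplicate for 48 h to eight half-log concentrations up to 100 uM in 0.5% DMSO. IL6 mRNA measured by qRT-PCR, normalized to ACTB/GAPDH/POLR2A.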

[2] = read-out: Interleukin 6 Receptor (IL6R), IL6R (gene 3570); experiment: LTEA_HepaRG_IL6R: Life Technologies and Expression Analysis (LTEA) Assay for Interleukin 6 Receptor (IL6R) using HepaRG (AID 2283510)
In short: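 Readout is IL6R transcript level by TaqMan qRT-PCR, normalized to three housekeeping genes and fitted bidirectionally against 0.5% DMSO controls. Human HepaRG cells received chemicals for 48 h in serum-free induction medium, highest concentration 100 uM.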

[3] = read-out: Potassium channel subfamily K member 1 (KCNK1), KCNK1 (gene 3775); experiment: LTEA_HepaRG_KCNK1: Life Technologies and Expression Analysis (LTEA) Assay for Potassium channel subfamily K member 1 (KCNK1) using HepaRG (AID 2283511)
In short: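 Differentiated human HepaRG cells in serum-free induction medium were exposed in duplicate for 48 h to 8 half-log concentrations up to 100 uM in 0.5% DMSO. KCNK1 mRNA was measured by TaqMan qRT-PCR, normalized to ACTB, GAPDH and POLR2A, and fitted bidirectionally versus DMSO.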

[4] = read-out: Keratin 19 (KRT19), KRT19 (gene 3880); experiment: LTEA_HepaRG_KRT19: Life Technologies and Expression Analysis (LTEA) Assay for Keratin 19 (KRT19) using HepaRG (AID 2283512)
In short: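 Gene-expression endpoint in the human liver line HepaRG after 48 h exposure to up to 100 uM test chemical with 0.5% DMSO vehicle; KRT19 mRNA by qRT-PCR, analyzed bidirectionally versus DMSO.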

[5] = read-out: JUN Transcription Factor, JUN (gene 3725); experiment: LTEA_HepaRG_JUN: Life Technologies and Expression Analysis (LTEA) Assay for JUN Transcription Factor using HepaRG (AID 2283513)
In short: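 Cells plated 48 h, medium switched to serum-free induction medium, then dosed 48 h (100 uM top, half-log dilutions, 0.5% DMSO). RNA isolated; JUN measured by qRT-PCR against three housekeeping genes; gain or loss fitted relative to DMSO.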

[6] = read-out: Lipase C (LIPC), LIPC (gene 3990); experiment: LTEA_HepaRG_LIPC: Life Technologies and Expression Analysis (LTEA) Assay for Lipase C (LIPC) using HepaRG (AID 2283514)
In short: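 Differentiated human HepaRG cells in serum-free induction medium were exposed in duplicate for 48 h to eight concentrations (top 100 uM, half-log steps, 0.5% DMSO). LIPC mRNA was quantified by TaqMan qRT-PCR, normalized to ACTB, GAPDH and POLR2A, with bidirectional fitting versus DMSO.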

[7] = read-out: Lipoprotein lipase (LPL), LPL (gene 4023); experiment: LTEA_HepaRG_LPL: Life Technologies and Expression Analysis (LTEA) Assay for Lipoprotein lipase (LPL) using HepaRG (AID 2283515)
In short: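 Differentiated human HepaRG cells in serum-free induction medium were exposed in duplicate for 48 h to eight half-log concentrations (top 100 uM) in 0.5% DMSO. LPL mRNA was quantified by TaqMan qRT-PCR, normalized to ACTB, GAPDH and POLR2A.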

[8] = read-out: MicroRNA 122 (MIR122), gene 406906; experiment: LTEA_HepaRG_MIR122: Life Technologies and Expression Analysis (LTEA) Assay for MicroRNA 122 (MIR122) using HepaRG (AID 2283516); also: the transcript read is the microRNA miR-122
In short: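 HepaRG plated 48 h, switched to serum-free induction medium, then treated in duplicate for 48 h (100 uM top, half-log steps, 0.5% DMSO vehicle). RNA isolated, qRT-PCR performed, concentration-response fitted both directions relative to DMSO.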

[9] = read-out: matrix metalloproteinase-10 (MMP10), MMP10 (gene 4319); experiment: LTEA_HepaRG_MMP10: Life Technologies and Expression Analysis (LTEA) Assay for matrix metalloproteinase-10 (MMP10) using HepaRG (AID 2283517)
In short: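 HepaRG, collagen I, ~100,000 cells/well; serum-free induction medium; 48 h exposure, duplicate, 8-pt half-log to 100 uM, 0.5% DMSO. Readout: TaqMan qRT-PCR, normalized to ACTB/GAPDH/POLR2A; bidirectional fit vs DMSO.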

MYC, MYC (gene 4609) = experiment: LTEA_HepaRG_MYC: Life Technologies and Expression Analysis (LTEA) Assay for MYC using HepaRG (AID 2283518)
In short: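 Cells are thawed, plated and cultured 48 h, then treated for 48 h with test chemicals (eight half-log concentrations from 100 uM, 0.5% DMSO vehicle). RNA is isolated and MYC expression quantified by qRT-PCR against three housekeeping genes.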

[10] = read-out: matrix metalloproteinase-3 (MMP3), MMP3 (gene 4314); experiment: LTEA_HepaRG_MMP3: Life Technologies and Expression Analysis (LTEA) Assay for matrix metalloproteinase-3 (MMP3) using HepaRG (AID 2283519)
In short: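 Differentiated human HepaRG cells, plated 48 h on collagen I, were exposed in duplicate for 48 h in serum-free induction medium to eight half-log concentrations up to 100 uM in 0.5% DMSO. MMP3 mRNA was quantified by TaqMan qRT-PCR, normalised to ACTB, GAPDH and POLR2A.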

[11] = read-out: Paternally Expressed 10 (PEG10), PEG10 (gene 23089); experiment: LTEA_HepaRG_PEG10: Life Technologies and Expression Analysis (LTEA) Assay for Paternally Expressed 10 (PEG10) using HepaRG (AID 2283520)
In short: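 HepaRG, 48 h post-plating → serum-free induction medium → 48 h chemical exposure (duplicate, 8-pt, max 100 uM, half-log, 0.5% DMSO) → lysis in RLT → TaqMan qRT-PCR for PEG10, ACTB/GAPDH/POLR2A normalisation.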

[12] = read-out: Nuclear factor NF-kappa-B p105 subunit (Homo sapiens) (UniProt P19838); experiment: LTEA_HepaRG_NFKB1: Life Technologies and Expression Analysis (LTEA) Assay for Nuclear Factor Kappa B Subunit 1 (NFKB1) using HepaRG (AID 2283521);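 also: TaqMan qRT-PCR transcript normalised to ACTB GAPDH and POLR2A housekeeping genes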
In short: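 Human HepaRG cells receive eight half-log concentrations, highest 100 uM, for 48 h. NFKB1 expression is then quantified by qRT-PCR and analysed for up- or down-regulation relative to 0.5% DMSO vehicle.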

[13] = read-out: Protein phosphatase 2A (PPP2R4), PTPA (gene 5524); experiment: LTEA_HepaRG_PPP2R4: Life Technologies and Expression Analysis (LTEA) Assay for Protein phosphatase 2A (PPP2R4) using HepaRG (AID 2283522)
In short: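 Readout is PPP2R4 transcript level by microfluidic qRT-PCR after 48 h chemical treatment of human HepaRG liver cells. Concentrations spanned 100 uM downward in half-log steps; gain or loss of signal was fitted relative to DMSO.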

[14] = read-out: Phosphatase and tensin (PTEN), PTEN (gene 5728); experiment: LTEA_HepaRG_PTEN: Life Technologies and Expression Analysis (LTEA) Assay for Phosphatase and tensin (PTEN) using HepaRG (AID 2283523)
In short: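 Differentiated human HepaRG cells, plated 48 h then switched to serum-free induction medium, were exposed in duplicate for 48 h to eight half-log concentrations up to 100 uM in 0.5% DMSO. PTEN mRNA measured by TaqMan qRT-PCR, normalized to ACTB/GAPDH/POLR2A, bidirectional fit versus DMSO.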

[15] = read-out: Pyruvate Dehydrogenase Kinase 4 (PDK4), PDK4 (gene 5166); experiment: LTEA_HepaRG_PDK4: Life Technologies and Expression Analysis (LTEA) Assay for Pyruvate Dehydrogenase Kinase 4 (PDK4) using HepaRG (AID 2283525)
In short: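 Differentiated human HepaRG cells, pre-cultured 48 h, were exposed in duplicate for 48 h in serum-free induction medium to eight half-log concentrations up to 100 uM in 0.5% DMSO. PDK4 mRNA was quantified by qRT-PCR, normalized to ACTB, GAPDH and POLR2A, bidirectional fitting versus DMSO.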

[16] = read-out: NAD(P)H dehydrogenase [quinone] 1 (NQO1), NQO1 (gene 1728); experiment: LTEA_HepaRG_NQO1: Life Technologies and Expression Analysis (LTEA) Assay for NAD(P)H dehydrogenase [quinone] 1 (NQO1) using HepaRG (AID 2283526)
In short: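 HepaRG, 48 h post-plating → serum-free induction medium → test chemical 48 h (duplicate, 100 uM top, half-log x8, 0.5% DMSO) → RNA isolation → qRT-PCR, ACTB/GAPDH/POLR2A normalization; bidirectional curve fit vs DMSO baseline.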

[17] = read-out: Nuclear factor erythroid 2-related factor 2 (Homo sapiens) (UniProt Q16236); experiment: LTEA_HepaRG_NFE2L2: Life Technologies and Expression Analysis (LTEA) Assay for Nuclear factor erythroid 2-related factor 2 (NFE2L2) Transcription Factor using HepaRG (AID 2283527);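 also: TaqMan qRT-PCR transcript level normalised to ACTB GAPDH and POLR2A housekeeping genes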
In short: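 Differentiated human HepaRG cells in serum-free induction medium were exposed for 48 h to eight concentrations (top 100 uM, half-log dilutions, 0.5% DMSO), in duplicate. NFE2L2 mRNA was quantified by TaqMan qRT-PCR, normalized to ACTB, GAPDH and POLR2A, with bidirectional fitting versus DMSO.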

[18] = read-out: succinate dehydrogenase complex iron sulfur subunit B (SDHB), SDHB (gene 6390); experiment: LTEA_HepaRG_SDHB: Life Technologies and Expression Analysis (LTEA) Assay for succinate dehydrogenase complex iron sulfur subunit B (SDHB) using HepaRG (AID 2283528)
In short: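 A human HepaRG culture in serum-free induction medium received test chemicals for 48 h over an eight-point range capped at 100 uM. SDHB expression change was quantified by qRT-PCR.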

[19] = read-out: solute carrier (SLC22A1), SLC22A1 (gene 6580); experiment: LTEA_HepaRG_SLC22A1: Life Technologies and Expression Analysis (LTEA) Assay for solute carrier (SLC22A1) using HepaRG (AID 2283524)
In short: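 Human HepaRG cells were plated 48 h, switched to serum-free induction medium, then exposed in duplicate for 48 h to 8-point half-log series from 100 uM in 0.5% DMSO. SLC22A1 mRNA measured by qRT-PCR, normalized to ACTB/GAPDH/POLR2A, fitted bidirectionally versus DMSO.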

Measured: outcome

Sequence of Nuclear factor erythroid 2-related factor 2 (Homo sapiens) (Q16236 whole entry, looked up): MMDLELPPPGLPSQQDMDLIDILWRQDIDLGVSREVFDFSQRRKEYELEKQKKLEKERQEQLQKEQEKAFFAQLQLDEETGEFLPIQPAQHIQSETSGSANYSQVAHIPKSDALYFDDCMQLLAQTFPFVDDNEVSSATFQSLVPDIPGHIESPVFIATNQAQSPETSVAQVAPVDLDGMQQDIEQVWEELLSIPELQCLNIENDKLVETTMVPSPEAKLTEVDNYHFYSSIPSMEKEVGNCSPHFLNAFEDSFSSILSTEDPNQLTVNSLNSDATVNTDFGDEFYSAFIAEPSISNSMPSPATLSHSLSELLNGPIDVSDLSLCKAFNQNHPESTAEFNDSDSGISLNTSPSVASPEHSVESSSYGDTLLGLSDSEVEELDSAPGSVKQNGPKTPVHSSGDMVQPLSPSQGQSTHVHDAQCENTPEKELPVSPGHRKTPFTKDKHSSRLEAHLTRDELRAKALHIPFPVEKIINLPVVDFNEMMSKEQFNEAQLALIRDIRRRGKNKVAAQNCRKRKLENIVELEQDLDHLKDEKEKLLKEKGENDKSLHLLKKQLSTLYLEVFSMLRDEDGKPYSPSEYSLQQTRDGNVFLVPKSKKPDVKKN
Sequence of Nuclear factor NF-kappa-B p105 subunit (Homo sapiens) (P19838 whole entry, looked up): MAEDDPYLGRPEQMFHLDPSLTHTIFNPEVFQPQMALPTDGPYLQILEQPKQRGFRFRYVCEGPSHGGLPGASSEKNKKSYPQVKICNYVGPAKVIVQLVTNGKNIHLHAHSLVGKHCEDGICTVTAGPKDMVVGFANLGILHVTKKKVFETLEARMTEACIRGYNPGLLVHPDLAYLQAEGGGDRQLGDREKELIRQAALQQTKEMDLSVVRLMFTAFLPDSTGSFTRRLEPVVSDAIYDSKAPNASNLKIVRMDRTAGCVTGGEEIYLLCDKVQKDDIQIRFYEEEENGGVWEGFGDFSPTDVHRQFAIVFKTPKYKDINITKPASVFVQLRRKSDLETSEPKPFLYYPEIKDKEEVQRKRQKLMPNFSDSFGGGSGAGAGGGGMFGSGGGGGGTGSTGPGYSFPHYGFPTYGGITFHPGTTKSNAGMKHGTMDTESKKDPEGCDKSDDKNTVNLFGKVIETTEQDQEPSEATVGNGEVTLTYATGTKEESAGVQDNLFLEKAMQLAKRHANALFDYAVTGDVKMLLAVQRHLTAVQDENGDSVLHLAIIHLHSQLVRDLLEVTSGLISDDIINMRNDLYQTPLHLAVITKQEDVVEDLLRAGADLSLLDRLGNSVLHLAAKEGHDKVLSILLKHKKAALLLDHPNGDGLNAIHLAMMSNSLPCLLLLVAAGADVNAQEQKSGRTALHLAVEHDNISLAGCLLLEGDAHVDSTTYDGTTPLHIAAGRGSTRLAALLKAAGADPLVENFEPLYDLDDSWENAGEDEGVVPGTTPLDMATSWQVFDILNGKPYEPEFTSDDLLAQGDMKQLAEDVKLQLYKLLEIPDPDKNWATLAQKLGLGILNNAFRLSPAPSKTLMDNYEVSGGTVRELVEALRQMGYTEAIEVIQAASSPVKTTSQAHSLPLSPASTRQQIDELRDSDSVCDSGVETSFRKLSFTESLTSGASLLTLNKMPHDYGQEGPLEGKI

O=[N+]([O-])c1ccc(O)cc1
not listed: [19]
inactive: all other assays above

CCCCC(CC)COC(=O)CCCCC(=O)OCc1ccccc1 (stereo unspecified)
not listed: [12] | [19]
inactive: all other assays above

Cc1cc(C)c(O)c(C)c1
not listed: [12]
inactive: all other assays above
